Test [1] has as its target Thyrotropin receptor (Homo sapiens) (UniProt P16473). Briefly: qHTS assay to identify small molecule agonists of the thyroid stimulating hormone receptor (TSHR) signaling pathway (AID 1224843; calls by dose curve; note: nearly all actives have a fitted effect of over 45% in size; note: potency is the fitted concentration of half-maximal effect). Put shortly: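 TSHR-expressing HEK293 cells (800 per well) were exposed to compounds for 30 min at room temperature. cAMP was then detected by HTRF competition with cAMP-d2 and anti-cAMP cryptate, read after 1 h at room temperature. Fifteen concentrations, triplicate.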
On the technique in general: In qHTS, concentration-response curves come from the screen itself.

The nature of test [2]: qHTS assay to identify small molecule agonists of H2AX (AID 1224845; active = well fitted activation curve with a large enough effect in the signal ratio in the repeat runs, not every such curve was filed as active; the % refers to the signal ratio). The method in brief: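 Wild-type CHO-K1 cells plated overnight, then exposed 3 hr at 37C to compounds at 15 concentrations (0.76% DMSO). Lysed, then HTRF anti-pH2AX(S139)-cryptate/anti-H2AX-d2 detection after 24 hr at room temperature; emissions 665 and 620 nm.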
Test [3] in a line: qHTS assay to identify small molecule agonists of the hypoxia (HIF-1) signaling pathway (AID 1224846; active = well fitted activation curve with a large enough effect in the signal ratio in the repeat runs, not every such curve was filed as active; the % refers to the signal ratio). Put shortly: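 HRE-bla ME-180 beta-lactamase reporter cells in medium with 0.5% dialyzed FBS, pre-incubated 5 h then exposed to compounds 17 h at 37C, 5% CO2; reporter induction read with CCF4-AM FRET substrate.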
The nature of test [4]: qHTS assay to identify small molecule agonists of H2AX - cell viability counter screen (AID 1224847; calls by dose curve; note: top concentration of the series differs between compounds; nearly all actives have a fitted effect of over 30% in size). Put shortly:
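Compounds tested at 15 concentrations were incubated 3 hr at 37C with wild-type CHO-K1 cells; cellular ATP-based luminescence (CellTiter-Glo) indicated viability.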

Test [5] can be described thus: qHTS assay to identify small molecule antagonists of the estrogen related receptor (ERR) signaling pathway from Tox21 library (AID 1224848). Note: nearly all actives have a fitted effect of over 50% in size. Note: potency is the fitted concentration of half-maximal effect. Put shortly: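 Cells: ERR line, 2,000/well; 6 h preincubation 37 C/5% CO2. Cpd in DMSO via pin tool; 18 h, 37 C. ONE-Glo, 30 min RT, luminescence.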
A short description of test [6]: qHTS assay to identify small molecule agonists of the estrogen related receptor (ERR) signaling pathway from Tox21 library (AID 1224849; calls by dose curve; note: nearly all actives have a fitted effect of over 15% in size). The conditions noted are these: ERR reporter cell line, ONE-Glo luciferase, 18 h; at 92.4 µM (top of the series) unless noted. The method in brief: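 ERR reporter cells (NTP line) pre-incubated 6 hours at 37 C, then exposed to compounds for 18 hours at 37 C. ONE-Glo luciferase luminescence was read after 30 minutes at room temperature.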

Test [7] is described as follows: qHTS RealTime-Glo MT Cell Viability Assay in HepG2 cells - 24 hour (AID 1224867). Note: nearly all actives have a fitted effect of over 50% in size. Note: potency is the fitted concentration of half-maximal effect. The method in brief: (§1)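 Tox21 10K library screened in qHTS format on HepG2 cells carrying RealTime-Glo reagents. Compounds were added after a 5 h preincubation, and the luminescent signal from continuous culture was measured repeatedly during 40 h treatment.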
The nature of test [8]: qHTS RealTime-Glo MT Cell Viability Assay in HEK293 cells - 32 hour (AID 1224868). For activity change, negative = cytotoxic: top concentration of the series differs between compounds. Note: nearly all actives have a fitted effect of over 50% in size. Note: potency is the fitted concentration of half-maximal effect. Put shortly:
(§2)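 Luminescence generated by NanoLuc from substrate produced by living HEK293 cells served as the viability signal. Each value reflects the reading at its stated time point during continuous 40 h compound exposure at 37 C.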

Test [9] is described as follows: A CellTox Green Cytotoxicity Assay to monitor cytotoxicity in HEK293 cells - 0 hour (AID 1224869). Note: nearly all actives have a fitted effect of over 50% in size. The method in brief:
(§3)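 HEK293 cells, 600/well, were preincubated 5 hours and then exposed to compounds at 37 C for up to 40 hours. A cell-impermeant cyanine dye staining dead-cell DNA was read by fluorescence at 0, 8, 16, 24, 32 and 40 h time points.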

The nature of test [10]: qHTS RealTime-Glo MT Cell Viability Assay in HepG2 cells - 40 hour (AID 1224870). Note: nearly all actives have a fitted effect of over 50% in size. Note: potency is the fitted concentration of half-maximal effect. The method in brief: (§4)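 HepG2 cells mixed with RealTime-Glo MT reagents (NanoLuc plus cell-permeant prosubstrate) were seeded at 600 cells/well, incubated 5 h at 37 C/5% CO2, then pinned with compounds in DMSO; nonlytic luminescence tracked viability during 40 h treatment.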
Test [11] in a line: A CellTox Green Cytotoxicity Assay to monitor cytotoxicity in HEK293 cells - 40 hour (AID 1224871). Note: nearly all actives have a fitted effect of over 45% in size. Note: potency is the fitted concentration of half-maximal effect. Put shortly:
as §3

The nature of test [12]: qHTS RealTime-Glo MT Cell Viability Assay in HEK293 cells - 16 hour (AID 1224872). For activity change, negative = cytotoxicity: top concentration of the series differs between compounds. Note: nearly all actives have a fitted effect of over 50% in size. Note: potency is the fitted concentration of half-maximal effect. The method in brief:
as §2

Test [13] is described as follows: qHTS RealTime-Glo MT Cell Viability Assay in HepG2 cells - 8 hour (AID 1224873). Note: nearly all actives have a fitted effect of over 55% in size. The method in brief: as §4
A short description of test [14]: qHTS RealTime-Glo MT Cell Viability Assay in HEK293 cells - 40 hour (AID 1224874). Note: nearly all actives have a fitted effect of over 50% in size. Note: potency is the fitted concentration of half-maximal effect. As to conditions: RealTime-Glo luminescence; max response: stronger effect = lower value. The method in brief:
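600 cells/well were plated with the nonlytic NanoLuc/prosubstrate reagent, pre-incubated 5 h, then given 23 nL of compound in DMSO. Incubation at 37 C for 40 h, with luminescence from viable-cell-reduced substrate read repeatedly from 0 h.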

Test [15] in a line: A CellTox Green Cytotoxicity Assay to monitor cytotoxicity in HEK293 cells - 24 hour (AID 1224875). Note: nearly all actives have a fitted effect of over 45% in size. The method in brief: as §3
Test [16] is described as follows: A CellTox Green Cytotoxicity Assay to monitor cytotoxicity in HepG2 cells - 16 hour (AID 1224876). Note: nearly all actives have a fitted effect of over 45% in size. Note: potency is the fitted concentration of half-maximal effect. Put shortly:
(§5)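 HepG2 cells, 600/well, preincubated 5 h with CellTox Green dye, then exposed to Tox21 compounds in DMSO at 37 C for up to 40 h. Dead-cell DNA fluorescence read at the indicated time point.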

Test [17] can be described thus: qHTS RealTime-Glo MT Cell Viability Assay in HepG2 cells - 32 hour (AID 1224877). Note: nearly all actives have a fitted effect of over 55% in size. Note: potency is the fitted concentration of half-maximal effect. The method in brief:
as §1

Test [18] can be described thus: A CellTox Green Cytotoxicity Assay to monitor cytotoxicity in HepG2 cells - 24 hour (AID 1224878). Note: nearly all actives have a fitted effect of over 45% in size. Note: potency is the fitted concentration of half-maximal effect. Put shortly: as §5
Test [19] in a line: qHTS assay to identify small molecule agonists of the hypoxia (HIF-1) signaling pathway - cell viability counter screen (AID 1224844; calls by dose curve; note: nearly all actives have a fitted effect of over 50% in size; note: potency is the fitted concentration of half-maximal effect). The method in brief: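 HRE-bla ME-180 cells, 2,000/well in 0.5% dialyzed FBS medium, treated 17 h at 37C with compounds. Viability read in the same wells as the bla reporter, by CellTiter-Glo luminescence after 30 min at room temperature.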
Test [20] can be described thus: A CellTox Green Cytotoxicity Assay to monitor cytotoxicity in HepG2 cells - 40 hour (AID 1224879). Note: nearly all actives have a fitted effect of over 40% in size. Note: potency is the fitted concentration of half-maximal effect. The method in brief: as §5

Values joined by “and” are separate entries in the source; they are usually repeats but may differ in a detail not shown here. Equal entries are not always repeated. Records with an inconclusive call do not appear. More than one record can exist for a structure, and the calls need not agree. Active and inactive are the calls of the source. Unless noted, calls come from the whole dose curve; as a rule, active = well fitted curve in the direction sought with a large enough effect in the repeat runs; inconclusive = weak or mixed curves; inactive = no such curve, though single readings can be large; an effect the other way counts as inactive or inconclusive.
% is set by controls: 0 for no effect and ±100 for the full control effect.

Thyrotropin receptor (Homo sapiens), sequence (P16473 whole entry, looked up): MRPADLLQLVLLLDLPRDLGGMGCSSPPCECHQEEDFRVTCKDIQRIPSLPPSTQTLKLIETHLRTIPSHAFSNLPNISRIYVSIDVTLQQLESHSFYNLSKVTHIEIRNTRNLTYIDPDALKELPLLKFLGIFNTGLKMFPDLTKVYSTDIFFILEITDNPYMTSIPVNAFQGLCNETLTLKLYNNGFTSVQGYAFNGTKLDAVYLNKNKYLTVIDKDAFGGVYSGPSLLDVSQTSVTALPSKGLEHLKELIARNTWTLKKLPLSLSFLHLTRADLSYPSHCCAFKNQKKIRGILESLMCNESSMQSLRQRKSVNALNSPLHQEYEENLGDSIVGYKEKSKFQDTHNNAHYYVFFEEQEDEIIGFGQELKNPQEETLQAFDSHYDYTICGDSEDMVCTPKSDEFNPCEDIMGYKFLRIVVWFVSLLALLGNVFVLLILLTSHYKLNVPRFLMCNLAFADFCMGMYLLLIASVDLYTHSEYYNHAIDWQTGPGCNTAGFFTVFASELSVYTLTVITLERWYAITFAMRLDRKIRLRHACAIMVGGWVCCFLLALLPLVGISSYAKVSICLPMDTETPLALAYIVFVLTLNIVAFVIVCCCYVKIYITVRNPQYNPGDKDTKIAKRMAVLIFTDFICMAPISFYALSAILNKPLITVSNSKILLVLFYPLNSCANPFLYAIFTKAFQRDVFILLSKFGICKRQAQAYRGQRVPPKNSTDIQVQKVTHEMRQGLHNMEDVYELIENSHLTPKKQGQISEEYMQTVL

For `COc1ccccc1OC`, the Potency result in test [1], in [4], in test [5], in test [7], in test [8] and in test [10] was “inactive” each time. For the same compound, the Potency result in test [11], in test [12], in test [15], in test [16], in [17] and in test [18] was “inactive” each time. Further, the outcome in [2], in test [3], in [9] and in test [13] was inactive. Further, the activity change, positive = activation in test [6] is 2.11% (inactive). In addition, the max response in test [14] is 0.0799% (inactive).

Turning to `CN(CCO)CCO`, the Potency entry in [1], in [19], in test [4], in test [7], in test [10] and in [11] was “inactive” throughout. In addition, the Potency result in test [12], in [15], in test [16], in [17], in test [18] and in test [20] was “inactive” each time. Further, the outcome in test [3], in test [9] and in test [13] was inactive. In addition, the max response in test [14] was -0.53% (inactive).

Consider `O=C1C2CC=CCC2C(=O)N1SC(Cl)(Cl)Cl` (stereo unspecified), for which the Potency entry in [1] is “inactive and 21.3 µM (active)”; in test [19], 6.07 µM (active); in test [5] it was “inactive and 30.1 µM (active)”; in test [7], “inactive and 24.1 µM (active)”; in [8], 43.5 µM (active) and 3.04 µM (active); in [10] it was “inactive and 19.2 µM (active)”. The Potency in test [11] is 6.81 µM (active); in [12], 3.83 µM (active); in test [14], 43.5 µM (active) and 3.41 µM (active); in test [16] it was “inactive and 42.9 µM (active)”; in test [17], “inactive and 21.5 µM (active)”; in test [18], “inactive and 12.1 µM (active)”. Moreover, the Potency entry in test [20] is “inactive and 10.8 µM (active)”. Moreover, the activity change, positive = activation in test [6] was -8.8% (inactive) and -75.3% (inactive). Further, the call in [9] was inactive.

As to `O=P(O)(O)CN(CP(=O)(O)O)CP(=O)(O)O`, the Potency entry in test [1], in test [19], in [4], in test [7], in test [10] and in test [16] was “inactive” in each case. The Potency entry in test [17], in test [18] and in test [20] was “inactive” throughout. Further, in [9], the cytotoxicity is 9.86% [at 15.8 µM] (inactive). The cytotoxicity increase in [11] was 32.5% [at 15.8 µM] (inactive). In test [13], the outcome was inactive. The activity change in test [15] is 29.5% [at 15.8 µM, stronger effect = higher value] (inactive).

Consider `Clc1cc2c(cc1Cl)Oc1cc(Cl)c(Cl)cc1O2`, for which the figures for the activation in [1] and in [3] were 10.3% [at 0.349 µM] (inactive) and -1.24% [at 0.291 µM] (inactive), respectively. Further, the activity change, negative = cytotoxicity in [19] is -17.7% [at 0.29 µM] (inactive); in test [4], -1.16% [at 0.582 µM] (inactive); in [7] it was -2.29% [at 0.29 µM] (inactive). The cytotoxicity was -18% [at 0.29 µM] (inactive) in [9] and 2.11% [at 0.29 µM] (inactive) in test [18]. The figures for the activity change, negative = cytotoxic in [10] and in test [17] were -10.5% [at 0.29 µM] (inactive) and 1.14% [at 0.29 µM] (inactive), respectively. Further, the cytotoxicity increase in test [11] was -35.9% [at 0.29 µM] (inactive); in test [16], -1.02% [at 0.29 µM] (inactive). Moreover, the viability change, negative = cytotoxic in test [13] was 0.0568% [at 0.29 µM] (inactive). Besides, the activity change in test [15] is -30.3% [at 0.29 µM, stronger effect = higher value] (inactive).

As for `CCN(CC)CCOC(=O)C(O)(c1ccccc1)c1ccccc1`, the Potency entry in test [1], in test [19], in test [4], in test [5], in [7] and in test [8] was “inactive” each time. Moreover, the Potency result in test [10], in [11], in test [12], in test [15], in test [16] and in [17] was “inactive” each time. The Potency entry in test [18] and in test [20] was “inactive” each time. In addition, the result in [3], in test [9] and in test [13] was inactive. Besides, the activity change, positive = activation in test [6] is 2.32% [at 42.5 µM] (inactive). In addition, the max response in [14] is -0.657% (inactive).

For the compound `O=C1CC(=O)NC(=O)N1`, the Potency entry in [1], in test [19], in test [4], in test [7], in [8] and in test [10] was “inactive” in each case. For the same compound, the Potency result in [11], in test [12], in test [15], in test [16], in test [17] and in test [18] was “inactive” each time. Moreover, in [20], the Potency entry is “inactive”. For the same compound, the result in test [3], in test [9] and in test [13] was inactive. Besides, the max response in test [14] was 12.1% (inactive).

Values taken from PubChem BioAssay (Tox21).
